About 840 (25%) of roughly 3,400 compounds were called active. Another 11% or so got no clear call; they are omitted. A selection follows. Results with a measured potency or affinity are listed apart. A number with no mark means an inactive call.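 How the source made its calls: active means fitted half-maximal concentration of signal decrease at or below twice the sample's top tested concentration; inconclusive means flat curve between -70 and -30 percent, or poor fit; inactive means flat within 30 percent, signal rise, or potency above limit.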
assay: T. gondii growth inhibition with IFN-gamma, dose response, cell-based, ME49Luc, HeLa, luciferase, 72 h (AID 1259418); conditions: T. gondii ME49Luc in IFN-y HeLa, active compounds read low, -100% = high-dose IFN-γ control wells; at 19.5 µM unless noted

Row | Structure (SMILES) | max activity
1 | CCOc1ccc(-c2nc(CN3CCN(C(=O)Nc4cccc(OC)c4)CC3)c(C)o2)cc1 | 16.9% [at 0.35 µM]
2 | Cc1ccccc1-c1nc(CN2CCN(C(=O)Nc3ccccc3)CC2)c(C)o1 | -12.3% [at 2.6 µM]
3 | COc1ccc(NC(=O)N2CCN(Cc3nc(-c4ccc(C)cc4)oc3C)CC2)cc1OC | 9.7%
4 | CCOc1ccc(-c2nc(CN3CCN(C(=O)NCCc4ccccc4)CC3)c(C)o2)cc1 | -9.01% [at 0.68 µM]
5 | O=C(Cc1ccc(Cl)cc1)Nc1ccc(-c2nc(-c3ccccc3)co2)cc1 | 17.2% [at 2.6 µM]
6 | CCOC(=O)C(=O)Nc1ccc(-c2nc(-c3ccc(C)cc3C)co2)cc1 | 44.4%
7 | CC(C)c1ccc(C(=O)N=C(N)N)cc1S(C)(=O)=O | 11.6%
8 | CCS(=O)(=O)N1CC(=O)N2[C@H](CO)[C@@H](c3ccc(-c4cccc(F)c4)cc3)[C@@H]2C1 | -8.63%
9 | Cc1ccsc1C(=O)N1CCc2nc(-c3cnn(C)c3)nc(NC(C)C)c2C1 | -26.1% [at 0.16 µM]
10 | CCOc1ccc(-c2nc3c(s2)CN(S(=O)(=O)c2cccc(C)c2)CC3)cc1 | 29%
11 | COc1ccc(-c2nc3c(s2)CN(S(=O)(=O)c2cccc(F)c2)CC3)cc1 | 9.88%
12 | Cc1ccc(-c2coc(-c3ccc(NC(=O)Nc4ccccc4C)cc3)n2)c(C)c1 | 21.8% [at 10 µM]
13 | Cc1ccc(OCC(=O)Nc2ccc(-c3nc(-c4ccc(C)cc4)co3)cc2)cc1 | 20.2%
14 | COc1ccccc1-c1nc(Cn2c(=O)c3c(C)cc(C)nc3n(-c3ccccc3)c2=O)c(C)o1 | 9.28% [at 2.6 µM]
15 | Cc1ccc2c(c1C)-n1cccc1C1(CCN(C(=O)COc3ccc(Cl)cc3)CC1)N2 | -7.41% [at 1.35 µM]
16 | O=C(CCC1Nc2c3ccccc3nc(=S)n2C1=O)NCc1cccs1 (stereo not given) | 14.7% [at 5 µM]
17 | Cc1nc(OCC(=O)Nc2ccccc2C)c2ccccc2n1 | 19.6% [at 0.68 µM]
18 | COc1ccc(C[C@H]2CN(C(=O)c3ccnn3C)CC[C@H]2OC)cc1 | 30.4%
19 | CO[C@@H]1CCN(c2ncccn2)C[C@@H]1Cc1cccc(C)c1 | 9.87%
20 | O=S(=O)(c1cccc(C(F)(F)F)c1)N1CCC(N2CCOCC2)CC1 | 20.6% [at 0.16 µM]
21 | CN(C)C(=O)CN1CCOCC2(CCN(CC3CCOC3)CC2)C1 (stereo not given) | 23.8%
22 | Cc1ccc(C)c(-c2coc(-c3ccc(NC(=O)NC4CCCC4)cc3)n2)c1 | 6.74%
23 | Cc1ccc2c(c1C)-n1cccc1C1(CCN(C(=O)CC3CCCCC3)CC1)N2 | -13.7% [at 0.16 µM]
24 | CCC(CC)C(=O)N1CCC2(CC1)Nc1ccc(C)c(C)c1-n1cccc12 | -6.76% [at 0.35 µM]
25 | CCOc1ccc(S(=O)(=O)N2CCC[C@@H]2C(=O)NCCc2csc(C)n2)cc1 | -13.1%

— PubChem BioAssay AID1259418 (Broad Institute, 2018)
